# BLM inh: Bloom syndrome helicase (human) inhibition; 0.2% of 350,000 active; Potency, µM (titrated, usually from 56.1 µM), most hits filed as inhibitors; recombinant BLM DNA unwinding, fluorescence dequenching; note: nearly all actives have a fitted effect of over 35% in size
# FEN1 inhibitor: human FEN1 inhibition; P39748; Recombinant FEN1 flap cleavage, fluorescence, 15 min; Potency, µM (series often up to 114 µM), usual class: inhibitors; 0.35% of 390,000 active; AID 588795; note: nearly all actives have a fitted effect of over 65% in size
#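 Compounds are tested as a concentration series against 10 nM FEN1; after a 15 min room-temperature preincubation, 50 nM substrate starts cleavage, with plate reads at 0 and 15 min. Normalized responses are fitted by a Hill equation.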
# APEX1 inh: APE1 (human) endonuclease inhibition; recombinant APE1, TAMRA/BHQ-2 abasic DNA cleavage fluorescence; AID 2517; 0.35% of 350,000 active; Potency, µM (top dose mostly 65.8 µM), actives largely listed as inhibitors; note: nearly all actives have a fitted effect of over 55% in size
#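 Step 1: APE1 (0.75 nM) with compound, 15 min RT. Step 2: add 50 nM fluorophore/quencher THF duplex. Step 3: three fluorescence reads 60 s apart (525/598 nm); read 3 minus read 1 = reaction progress.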
# PGK inhibitor: blocks T. brucei phosphoglycerate kinase; P07378; PGK/GAPDH coupled, Kinase-Glo luminescence, 60 min; Potency, µM (top dose mostly 57.5 µM), hits mostly inhibitors; 0.043% of 380,000 active; AID 602233; note: nearly all actives have a fitted effect of over 60% in size
# Target sequence (P07378 whole entry, looked up): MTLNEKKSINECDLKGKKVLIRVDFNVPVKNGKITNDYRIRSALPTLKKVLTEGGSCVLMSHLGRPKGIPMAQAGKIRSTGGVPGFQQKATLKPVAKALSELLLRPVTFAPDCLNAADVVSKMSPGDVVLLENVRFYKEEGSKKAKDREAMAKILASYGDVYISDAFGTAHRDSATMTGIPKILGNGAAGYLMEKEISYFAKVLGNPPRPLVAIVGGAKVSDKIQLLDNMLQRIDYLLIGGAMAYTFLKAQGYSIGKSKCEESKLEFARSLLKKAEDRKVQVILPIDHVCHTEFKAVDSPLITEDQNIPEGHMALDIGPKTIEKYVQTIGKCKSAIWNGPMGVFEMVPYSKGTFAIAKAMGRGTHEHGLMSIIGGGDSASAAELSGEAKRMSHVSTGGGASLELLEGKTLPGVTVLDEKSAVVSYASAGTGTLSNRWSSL
#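 Recombinant glycosomal PGK reaction used 1,3-bisphosphoglycerate generated in-well by GAPDH (100nM final) in 100mM TEA pH 7.6, 5mM MgCl2, 0.01% Tween-20. After 60 minutes at room temperature, ATP was read by Kinase-Glo Plus luminescence end-point.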
# RECQ1 helicase: blocks DNA unwinding by human RECQ1 | P46063 | RECQ1 DNA unwinding, red fluorescence kinetic read | Potency, µM (titrated, usually from 57.3 µM), hits mostly inhibitors | 0.54% of 240,000 active; note: nearly all actives have a fitted effect of over 30% in size
#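 50 nM RECQ1T1 preincubated 15 min with compound in Tris pH 8.0 buffer with MgCl2, DTT, Tween-20 and 2.5 ug/ml poly(dI-dC); started with 200 nM TAMRA/BHQ-2 forked duplex and 2 mM ATP. Unwinding read as fluorescence (525/598 nm), two reads 2 h apart.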
# A number is an active result; i = inactive; ? = inconclusive; nt = no result shown; ! = repeats disagree; [ ] = remark or other dose. An excerpt weighted towards active compounds, which were near 0.74% of everything screened. Calls come from the whole dose curve; as a rule, active = well fitted curve in the direction sought with a large enough effect; inconclusive = small, poorly fitted or top-dose-only effect, or another doubt; inactive = no such curve, though single readings can be large; an effect the other way counts as inactive or inconclusive.
SMILES,BLM inh,FEN1 inhibitor,APEX1 inh,PGK inhibitor,RECQ1 helicase
COc1ccc(OC)c(NC(=O)C(=O)/C=C(\O)c2cc(OC)ccc2OC)c1,i,40µM,i,i,i
O=c1[nH]n2c(=O)c3c([nH]c2c1N=Nc1cccc(Cl)c1)CCC3,16µM,?,i,i,i
O=C(NC1CC1)c1ccc2nc(-c3ccco3)c(-c3ccco3)nc2c1,nt,11µM,nt,nt,nt
C[C@H]1O[C@@H](O[C@H]2CC[C@@]3(C)C(CC[C@]4(C)C3C=C[C@]35OC[C@@]6(CCC(C)(C)C[C@H]63)[C@@H](O)C[C@]54C)[C@]2(C)CO)[C@H](O)[C@@H](O[C@@H]2O[C@H](CO)[C@@H](O)[C@H](O)[C@H]2O)[C@H]1O (stereo not given in full),nt,i,21µM,i,nt
COc1cc2sc3cc(NCc4ccc(C)o4)ccc3c(=O)c2cc1OC,nt,32µM,i,i,nt
O=C(Cc1cccs1)N[C@@H]1C(=O)N2C(C(=O)[O-])=C(C[n+]3ccccc3)CS[C@H]12,nt,nt,28µM,nt,nt
Cc1csc(NC(=O)CSc2sc3c(O)cc(=O)[nH]c3c2C#N)n1,i,50µM,i,i,nt
O=C(Oc1cccc(/C=N/Nc2nc(Nc3ccccc3)nc(N3CCOCC3)n2)c1)c1ccco1,i,i,i,i,22µM
CC(C)[C@H](NC(=O)[C@@H](Cc1c[nH]c2ccccc12)NC(=O)[C@H](Cc1ccc(O)cc1)NC(=O)[C@@H](N)CC(=O)O)C(=O)N[C@H](Cc1c[nH]c2ccccc12)C(=O)N[C@H](Cc1c[nH]c2ccccc12)C(=O)N[C@@H](CCCCN)C(N)=O,i,nt,i,nt,20µM
C[n+]1c2cc(N)ccc2cc2ccc(N)cc21 (tested in a mixture with another compound),nt,nt,25µM,nt,nt
CC(=O)c1cnc(Nc2nc(C)c3ccccc3n2)nc1C,i,nt,i,nt,i
c1ccc(-c2cc(-c3ccccc3)c3c(n2)-c2ccccc2OC3)cc1,i,i,nt,i,nt
Cc1cccn2c(=O)c3cc(C(=O)NC4CCCCC4)c(=N)n(Cc4ccccc4)c3nc12,i,i,9.5µM,i,nt
CSc1nc(SCC(N)=O)c2c3c(sc2n1)CN(C)CC3,i,50µM,i,i,i
CCC(=O)Nc1nc(C)c(-c2csc(Nc3ccc(C(=O)O)cc3)n2)s1,i,i,i,i,nt
CCCCCCC(=O)O,nt,i,i,i,i
COc1ccc(NC(=O)CSc2sc3c(O)cc(=O)[nH]c3c2C#N)c(OC)c1,?,32µM,i,i,nt
Cc1ccc(/C=N/N2C(=S)SC(C)(C)C2N(O)C(=O)Nc2ccc([N+](=O)[O-])cc2)cc1 (stereo not given),i,i,i,?,32µM
NS(=O)(=O)c1ccc(N/N=C/c2ccc(C(=O)O)cc2)c([N+](=O)[O-])c1,i,i,i,i,i
N#Cc1cn(CCOc2ccc(F)cc2)c2ccccc12,i,i,i,i,i
CC(=O)/C(N=Nc1ccc(C(=O)O)cc1[N+](=O)[O-])=C(\C)O,i,i,10µM,i,i
CCN(CC)c1ccc2c(Cl)cc(=O)oc2c1,i,i,i,i,i
CN(CCO)c1ccc(C=NNc2ccc([N+](=O)[O-])cc2S(=O)(=O)Nc2ccccc2C(=O)O)cc1,nt,79µM,i,i,nt
CCn1c(SCC(=O)Nc2ccc(C)cc2)nc2sc3c(c2c1=O)CCN(C)C3,i,i,i,i,nt
CN(C)c1ccc(Cc2cc3c(O)ccc(O)c3cc(Cc3ccc(N(C)C)cc3)c2=O)cc1,nt,40µM,nt,i,nt
SMILES,BLM inh,FEN1 inhibitor,APEX1 inh,PGK inhibitor,RECQ1 helicase
Cc1sc(-n2c(C)cc(/C=C3\SC(=S)NC3=O)c2C)c(C#N)c1C,i,?,i,i,28µM
CCOc1ccc(N(C)c2ccc(/C=C3/SC(=S)NC3=O)cc2)cc1,i,?,i,i,nt
O=C(Nc1ccccc1)c1ccc2nc(-c3ccco3)c(-c3ccco3)nc2c1,32µM,?,i,i,i
COC(=O)[C@@H]1C[C@@H](C(=O)O)[C@H](C)C1(C)C,nt,i,i,i,nt
CCOc1ccccc1Oc1nc(-c2ccccc2O)nc2ccccc12,i,i,i,i,nt
COc1ccc(-c2ccc3c(=O)cc(-c4ccsc4)oc3c2)cn1,nt,50µM,i,i,nt
COc1ccc(CC(=O)NCC(c2cccs2)S(=O)(=O)c2ccc(Cl)cc2)cc1 (stereo not given),i,i,nt,3.2µM,nt
O=C(CCn1cnc2ccccc2c1=O)Nc1cccc(Cl)c1,i,i,i,i,i
Clc1ccc(Cc2ccccc2)nn1,i,i,i,i,i
c1cn(-c2cc(-c3ccc4c(c3)OCO4)ncn2)cn1,i,nt,8.9µM,nt,i
O=C(Cc1ccccc1)N[C@@H](Cc1ccccc1)c1nc2ccccc2[nH]1,i,i,i,i,i
Cc1ccc(OCC(=O)Nc2ccc3c(c2)nc(CCN2CCC(C)CC2)n3C)cc1,i,i,i,i,nt
COc1ccc(C)cc1NC(=O)CO/N=C(\N)CC(=O)NC1CCCCC1,nt,i,i,i,nt
COc1cc2c(NC3CCN(C)CC3)nc(N3CCCN(C)CC3)nc2cc1OCC1CCNCC1,nt,10µM,nt,nt,nt
O=c1[nH]n2c(=O)c3c([nH]c2c1N=Nc1cccc(C(F)(F)F)c1)CCCC3,i,?,i,i,i
Cc1nc2cc(-c3ccccc3)sc2c(=O)n1N,i,i,i,10µM,i
O=S(=O)(N(Cc1ccccc1)[C@@H](CO)Cc1ccccc1)N(Cc1ccccc1)[C@@H](CO)Cc1ccccc1,nt,i,i,i,nt
CC(=O)OCCCNc1cc(SCc2ccco2)c2nonc2c1[N+](=O)[O-],i,56µM,?,i,?
O=C1C(O)=C(O)C(=O)C(O)=C1O,?,nt,10µM,nt,i
O=c1c2c(nc3cc(-c4ccc(Cl)cc4)[nH]n13)CCS2,i,i,i,i,i
CCNc1nc(NCC)n2c(SCC(=O)Nc3cccc(Cl)c3)nnc2n1,nt,i,27µM,?,nt
CCCCCCCCC#CCC#CCC#CCCCC(=O)O,i,nt,?,nt,20µM!
COc1ccc(/C=C/C(=O)NCc2ccccn2)cc1,i,i,i,i,i
CC(=O)Nc1cc(OC(C)=O)c2nonc2c1OC(C)=O,1.6µM,i,?,i,5µM
